Sampled rows, rich in hits. Any-hit rate of the full collection: about 10%.
p97 ATPase inh: inhibitors of human p97 ATPase, primary screen, biochemical | inhibition, % at 8 µM | recombinant p97 ATPase, Kinase-Glo ATP luminescence, 3 h | 0.42% of 220,000 active | Transitional endoplasmic reticulum ATPase (Homo sapiens), P55072; in the data active means inhibition above about 15%;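 further: 0% = DMSO vehicle and 100% = wells lacking enzyme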
Target sequence (P55072 whole entry, looked up): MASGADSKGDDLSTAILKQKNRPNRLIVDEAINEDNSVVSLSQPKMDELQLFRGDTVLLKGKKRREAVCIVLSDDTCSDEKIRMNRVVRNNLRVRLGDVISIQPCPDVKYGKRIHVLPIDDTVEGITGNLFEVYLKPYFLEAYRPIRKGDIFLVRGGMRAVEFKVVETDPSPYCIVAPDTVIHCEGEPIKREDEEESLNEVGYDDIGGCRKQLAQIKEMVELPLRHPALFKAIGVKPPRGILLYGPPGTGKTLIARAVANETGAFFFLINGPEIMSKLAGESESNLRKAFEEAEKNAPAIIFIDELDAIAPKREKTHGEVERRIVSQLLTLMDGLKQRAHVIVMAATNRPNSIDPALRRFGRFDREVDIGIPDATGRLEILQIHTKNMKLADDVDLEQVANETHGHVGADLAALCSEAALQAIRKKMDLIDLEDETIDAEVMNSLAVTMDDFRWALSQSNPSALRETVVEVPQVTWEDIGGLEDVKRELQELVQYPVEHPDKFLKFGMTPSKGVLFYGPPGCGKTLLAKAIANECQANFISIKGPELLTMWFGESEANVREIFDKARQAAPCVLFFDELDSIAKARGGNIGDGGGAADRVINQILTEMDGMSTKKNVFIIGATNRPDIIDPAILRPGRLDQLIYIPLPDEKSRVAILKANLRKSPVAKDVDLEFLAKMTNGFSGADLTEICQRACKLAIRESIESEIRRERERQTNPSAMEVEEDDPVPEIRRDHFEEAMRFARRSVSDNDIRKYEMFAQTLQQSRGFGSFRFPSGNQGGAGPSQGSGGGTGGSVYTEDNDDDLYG
ROMK primary: ROMK potassium channel modulators, primary screen, cell-based, thallium flux, MLSMR library; B-score at 10 µM; Tet-inducible ROMK, thallium flux fluorescence; actives lie on both sides; ATP-sensitive inward rectifier potassium channel 1 (Homo sapiens), P48048; 2% of 130,000 active; AID 1918, 2009;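 active means signal ratio slope over the read window, or its plate-corrected B-score, at least 3 SD from the plate mean, either direction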;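 further: B-score of the F/F0 ratio slope over 7 to 12 s after thallium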
PTEN del growth: growth suppression of PTEN-null HCT116, primary screen, cell-based, CellTiter-Glo | HCT116 PTEN-null viability, 60 h; stronger effect = lower value | 1.2% of 140,000 active | viability, % at 10 µM;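 active means viability at or below a set limit, 4 SD under the median of all tested compounds, cut at about 3.7% in these data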;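 further: PTEN knockout HCT116 line with beta catenin targeted HCT116 as companion control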
bCat KO growth: primary screen for growth suppressors in beta-catenin knockout HCT116 cells (colon tumor, human); HCT116 beta-catenin knockout viability, CellTiter-Glo, 60 h; stronger effect = lower value; AID 818, 2007; viability, % at 10 µM; 1.5% of 140,000 active;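 active means viability at or under a set limit, the compound median less 4 SD, cut at about 6% in these data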;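 further: 0% = Hyamine 1622 control at 20 µM and 100% = untreated cell control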
Lmaj promast: Leishmania major promastigote growth inhibition, primary screen. Leishmania major promastigotes, resazurin fluorescence viability. inhibition, % at 10 µM. 9% of 200,000 active; in the data active means inhibition above about 50%;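 further: promastigotes grown with compound for 44 hours at 28 °C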
INS promoter inh: inhibitors of insulin promoter-driven GFP, primary screen, imaging, TRM-6 cells (human fetal islet line), eGFP reporter, cell count; reporter expression induced with tamoxifen; inhibition, % at 2 µM; 0.9% of 130,000 active;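 active means inhibition above the mean plus 3 SD, with well images judged a real hit on visual review, cut at about 60% in these data, passing the limit was not always enough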
* marks the source's active call; other numbers are inactive results.

`Nc1ccccc1Oc1ccc2ccccc2c1` gave p97 ATPase inh -3, ROMK primary 0.74, Lmaj promast -1 and INS promoter inh 44.
COc1ccc2nc(NC(=O)Cc3cccs3)sc2c1 was read as p97 ATPase inh 0, PTEN del growth 84, bCat KO growth 98, Lmaj promast 59* and INS promoter inh 27.
O=C(O)CCC(=O)c1ccc2c(c1)OCCO2 was read as p97 ATPase inh -12, PTEN del growth 82, bCat KO growth 97 and Lmaj promast -3.
Screening Clc1ccc2c(c1)C(N1CCNCC1)=Nc1ccccc1O2 returned p97 ATPase inh 3, PTEN del growth 63, bCat KO growth 71, Lmaj promast 23 and INS promoter inh -55.
Screening CCc1ccc(C2C(C#N)=C(N)SC(N)=C2C#N)cc1 returned p97 ATPase inh -2, ROMK primary -4.2*, PTEN del growth 101, bCat KO growth 93 and Lmaj promast -3.
For Cc1cc2cc(CN(Cc3ccco3)C(=O)C3CCCCC3)c(=O)[nH]c2cc1C the results were p97 ATPase inh -3, ROMK primary -0.042, PTEN del growth 82, bCat KO growth 86, Lmaj promast 14 and INS promoter inh 23.
For CCCN(CCC)CCCOC(=O)c1ccc(Cl)cc1Cl the results were p97 ATPase inh -1, ROMK primary -0.83, PTEN del growth 94, bCat KO growth 99, Lmaj promast 90* and INS promoter inh -3.
For CCCSc1nc2cc(C)c(C)cc2n1CC(C)O (centres undefined) the results were p97 ATPase inh 1, ROMK primary -0.27 and Lmaj promast 4.
CCOc1ccccc1CN1CCN(Cc2csc(C(C)=O)c2)CC1CCO (centres undefined) was read as p97 ATPase inh 3, ROMK primary -0.32 and Lmaj promast 73*.
Screening Cc1ccc(C(=O)Nc2ccc(F)cc2)o1 returned p97 ATPase inh -6, PTEN del growth 103, bCat KO growth 89, Lmaj promast 51* and INS promoter inh -12.
`Cc1ccc(Sc2ccc(CN3CCCCC3)cc2[N+](=O)[O-])cc1` gave p97 ATPase inh 0, ROMK primary -0.32 and Lmaj promast 79*.
`Cc1cc(C)c(C(=O)/C=C/c2cccc3ccccc23)c(=O)[nH]1` gave p97 ATPase inh 6, ROMK primary -1.8, PTEN del growth 2.3*, bCat KO growth 1.5* and Lmaj promast 100*.
For CC(C)N(CCNS(=O)(=O)c1ccc(Cl)cc1)C(C)C the results were p97 ATPase inh 1, ROMK primary -1.4, PTEN del growth 89, bCat KO growth 94, Lmaj promast 57* and INS promoter inh -1.
For CC(C)(C)c1cc(-c2n[nH]c(=S)n2-c2ccccc2F)n[nH]1 the results were p97 ATPase inh -5.
Screening O=C(CCc1nc2ccccc2s1)OCc1ccccc1 returned p97 ATPase inh -1, PTEN del growth 103, bCat KO growth 100, Lmaj promast 56* and INS promoter inh -32.
Screening Cc1ccc(Cl)cc1N1CCN(C(=O)c2cn(C)c(=O)c3c2c2ccccc2n3C)CC1 returned p97 ATPase inh -3, ROMK primary -0.29, PTEN del growth 1.3*, bCat KO growth 1.4*, Lmaj promast 55* and INS promoter inh 69.
`C=CCn1c2ccccc2n2nc(C)c(=O)nc12` gave p97 ATPase inh -5, PTEN del growth 101, bCat KO growth 92, Lmaj promast -2 and INS promoter inh 81*.
`O=C(C1COc2ccccc2O1)N1CCN(c2ccccc2)CC1` (centres undefined) gave p97 ATPase inh 1, PTEN del growth 94, bCat KO growth 99, Lmaj promast 0 and INS promoter inh -12.
`Cc1ccc(S(=O)(=O)N2CCCCC2)cc1C(=O)Nc1ccc(S(=O)(=O)Nc2ncccn2)cc1` gave p97 ATPase inh 4.
Screening O=C(Nc1nc(-c2ccccn2)cs1)C1CCCC1 returned p97 ATPase inh 3, ROMK primary -0.48 and Lmaj promast 79*.

Bioassay records as filed in PubChem BioAssay.
